A selection: hits, their analogues and other compounds. The true share with any hit is near 3.8%.
HSF1 inh: HSF1 inhibition. NIH3T3-HGL HSE-luciferase, MG132-induced, luminescence 8 h; active compounds read low. activity change, negative = inhibition, % at 7.5 µM (by protocol). 300,000 tested, 0.77% active. AID 2098;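 active = more than half of replicate wells show activity change below -50%, luminescence cut by over half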;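 also: luciferase reports HSF-1 transcriptional activity via heat shock element; 0% = median of DMSO wells and -100% = zero luminescence signal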
p-CIP stab down: lowers stability of the mouse p/CIP coactivator protein; Q05BA5; F442A p/CIP-EGFP cells, EGFP fluorescence, 16 h; decrease of EGFP signal, % at 10 µM; 290,000 tested, 0.01% active; AID 1984;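 active = EGFP signal decrease of at least 30% at 10 µM or well 3 SD below plate mean, unless failing retest; inactive = the rest, including hits failing retest or dose response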
Target sequence (Q05BA5 1-1403): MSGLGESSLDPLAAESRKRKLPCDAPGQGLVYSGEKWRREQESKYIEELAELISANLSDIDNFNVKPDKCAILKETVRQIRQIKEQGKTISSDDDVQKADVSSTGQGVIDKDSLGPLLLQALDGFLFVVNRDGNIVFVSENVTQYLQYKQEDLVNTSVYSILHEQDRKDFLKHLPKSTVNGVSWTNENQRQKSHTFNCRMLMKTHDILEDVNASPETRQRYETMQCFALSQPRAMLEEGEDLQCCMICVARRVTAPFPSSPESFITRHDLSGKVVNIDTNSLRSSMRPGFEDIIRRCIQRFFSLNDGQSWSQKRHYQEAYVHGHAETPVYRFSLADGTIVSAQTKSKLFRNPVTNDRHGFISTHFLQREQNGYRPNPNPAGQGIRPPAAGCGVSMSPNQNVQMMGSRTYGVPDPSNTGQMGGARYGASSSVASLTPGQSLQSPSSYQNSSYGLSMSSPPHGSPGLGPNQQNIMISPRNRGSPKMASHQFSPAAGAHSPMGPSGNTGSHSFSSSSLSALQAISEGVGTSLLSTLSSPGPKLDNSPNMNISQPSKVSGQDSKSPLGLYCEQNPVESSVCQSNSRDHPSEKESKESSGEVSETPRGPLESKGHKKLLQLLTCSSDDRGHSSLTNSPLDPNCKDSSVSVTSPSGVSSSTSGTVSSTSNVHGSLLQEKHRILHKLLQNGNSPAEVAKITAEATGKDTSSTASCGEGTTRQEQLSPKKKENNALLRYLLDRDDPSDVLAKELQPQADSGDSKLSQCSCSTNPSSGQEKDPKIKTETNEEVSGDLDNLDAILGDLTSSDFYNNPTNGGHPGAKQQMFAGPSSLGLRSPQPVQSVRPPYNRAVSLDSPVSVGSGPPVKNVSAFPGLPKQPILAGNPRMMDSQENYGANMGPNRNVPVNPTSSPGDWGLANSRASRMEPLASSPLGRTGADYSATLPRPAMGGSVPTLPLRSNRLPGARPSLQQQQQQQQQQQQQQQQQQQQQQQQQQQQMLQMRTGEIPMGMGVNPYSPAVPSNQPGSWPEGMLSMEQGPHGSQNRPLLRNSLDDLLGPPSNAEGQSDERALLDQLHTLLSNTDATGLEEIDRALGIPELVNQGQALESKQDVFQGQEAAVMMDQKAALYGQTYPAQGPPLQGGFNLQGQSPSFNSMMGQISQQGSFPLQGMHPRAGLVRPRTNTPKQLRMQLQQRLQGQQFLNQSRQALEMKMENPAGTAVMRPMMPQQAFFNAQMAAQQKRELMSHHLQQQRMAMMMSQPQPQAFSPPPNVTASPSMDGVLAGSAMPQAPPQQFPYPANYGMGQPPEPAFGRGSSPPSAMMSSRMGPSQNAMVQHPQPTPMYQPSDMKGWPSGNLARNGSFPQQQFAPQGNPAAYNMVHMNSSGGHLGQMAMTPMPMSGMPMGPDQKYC
Hsp70 activator: switches on Hsp70 transcription. HeLa Hsp70 promoter luciferase reporter, luminescence; scaled: vehicle 0, proteasome-inhibitor control 100%. activation, % at 10 µM. 200,000 tested, 0.04% active. AID 1203;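 active = activation above the mean across all tested compounds plus 3 SD, cutoff set per campaign, cut at about 5.5% in these data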;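 also: 100% = MG132 at 30 µM as the positive control and 0% = DMSO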
HSP90 inh: inhibitors of HSP90 luciferase refolding in rabbit reticulocyte lysate; 290,000 tested, 0.91% active; luciferase refolding luminescence, 3 h; AID 1789; inhibition, % at 5.6 µM;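 active = inhibition above the screen-wide mean plus 3 SD, computed separately per campaign, cut at about 16% in these data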;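 also: 0% = DMSO wells and 100% = 60 µM geldanamycin wells; inhibitors lower the luminescence because luciferase stays unfolded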
NALP1 yeast inh: blocks the NALP1 inflammasome reconstituted in yeast; S. cerevisiae NALP1/ASC/caspase-1 growth, X-gal OD620, 72 h; inhibition, % at 10 µM; 280,000 tested, 0.61% active; in the data active = inhibition mostly above about 24%, no sharp cut-off; inactive = mostly below about 32%
HSF1 activator: increases HSF-1 driven luciferase reporter signal; NIH3T3-HGL HSF-1 luciferase reporter, MG132, 8 h; 100% = twice DMSO control signal; 300,000 tested, 1.7% active; activation, % at 9 µM;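 active = mean replicate activation of at least 50% with a set share of replicates each reaching 50%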;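 also: 0% = median of the neutral control wells and 100% = twice that signal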
Starred values were filed as active, the others as inactive; i = inactive; . = no result given.

SMILES	HSF1 inh	p-CIP stab down	Hsp70 activator	HSP90 inh	NALP1 yeast inh	HSF1 activator
S=c1[nH]nc(-c2ccccc2)n1/N=C/c1ccc(-c2ccccc2Cl)o1	85.6	9.9	-0.3	-1.6	19.7	150.9*
COc1ccc(-c2nnc(Nc3ccc(CC(N)=O)cc3)c3ccccc23)cc1	28.2	0.3	-0.3	-0.4	15.4	56.8*
CCN(C(=O)COC(=O)c1c(C)nn(-c2ccccc2)c1C)C1CCS(=O)(=O)C1 (stereo not drawn)	-0.8	-7.3	0.0	-0.2	3.5	15.8
Cn1c(=O)c2ccccc2n(CC(=O)NC2CCCC2)c1=O	-8.9	-10.4	.	-3.0	21.0	7.0
Cc1ccc(NC(=O)c2ccc3nc[nH]c3c2)c(O)c1	17.9	-10.6	0.2	-0.7	-13.6	66.4*
Cc1ccc(C2=N/C(=C\N3CCCCC3)C(=O)O2)cc1	21.3	-10.8	0.0	3.3	37.7*	62.5*
CCOc1ccc(N2C(=O)CC(Sc3n[nH]c(-c4ccccc4)n3)C2=O)cc1 (stereo not drawn)	-1.0	-16.1	0.3	4.2	36.9*	8.5
O=C(NNc1cccc(Cl)n1)Nc1cccc(C(F)(F)F)c1	-5.7	4.4	-0.4	-3.0	0.9	-6.7
CCCC1CCc2c(sc(NC(=O)c3cccs3)c2C(N)=O)C1 (stereo not drawn)	31.0	-13.0	-0.2	1.9	-7.9	61.2*
CC(CC(=O)O)CC(=O)Nc1ccc(Br)cc1 (stereo not drawn)	-6.5	-11.4	.	0.4	11.6	21.7
COCCNC(=O)/C(C#N)=C/c1ccc(OCc2ccc(F)cc2)cc1	3.8	-12.8	-0.3	1.2	6.2	14.0
Cc1ccc([N+](=O)[O-])cc1NC(=O)CSc1n[nH]c(-c2cccnc2)n1	-87.1*	-20.3	.	-1.4	6.1	-89.9
CCN(CC)C(=O)Cn1cc(S(=O)(=O)CC(=O)N2CCCCCC2)c2ccccc21	-5.2	-1.0	-0.3	1.6	-12.4	8.2
O=C(c1ccco1)N1CCN(S(=O)(=O)/C=C/c2ccccc2)CC1	-58.9*	-14.1	-0.1	4.6	12.7	-68.5
Cc1cc(OCC(=O)Nc2ccncc2)ccc1Cl	-1.0	-10.9	.	-1.4	9.3	-0.8
CN1/C(=C\C=Nc2ccc3ccccc3c2)C(C)(C)c2ccccc21	.	-36.5	0.2	8.4	28.3*	.
COc1ccc2nc(SCc3ccccc3C)nc(C)c2c1	24.3	12.1	-0.3	-0.6	19.8	54.9*
CC(C)NC(=O)N(O)C1N(Cc2ccc3c(c2)OCO3)C(=S)SC1(C)C (stereo not drawn)	-57.7*	-7.4	-0.1	0.2	15.8	-67.2
CCN(CCn1cccn1)C(=O)C1CCC(=O)N(CCc2cccc(F)c2)C1 (stereo not drawn)	3.4	8.0	.	0.5	0.8	9.4
CCN(CC)c1ccc(CNCc2cccs2)cc1	4.6	-8.0	0.1	-0.1	-25.7	-4.9
CCOC(=O)C(=Cc1ccc(-n2cncn2)cc1)C(=O)OCC	98.0	-4.8	1.6	-1.2	-3.6	126.9*
OCC[C@@H]1C[C@@H](O)[C@H](O)[C@@]2(Cc3ccccc3CCO2)O1	-4.6	10.8	.	-5.6	0.3	3.0
CCC(CC)C(=O)NN(C(=O)c1ccncc1)C1CC(=O)N(c2ccccc2)C1=O (stereo not drawn)	4.1	-9.5	.	-1.5	2.1	14.6
Oc1ccc(Cl)cc1N=Cc1sc2ccccc2c1Cl	11.9	-16.7	-0.1	63.7*	-10.5	45.0
Cc1c(Cc2ccccc2)c(=O)oc2c(C)c(OCc3nn[nH]n3)ccc12	.	-8.9	-0.4	-3.0	12.2	.
SMILES	HSF1 inh	p-CIP stab down	Hsp70 activator	HSP90 inh	NALP1 yeast inh	HSF1 activator
COc1ccccc1N(C)S(=O)(=O)c1ccc(C(=O)NC(C)c2ccccc2)cc1 (stereo not drawn)	-67.1*	-1.1	.	3.5	.	-73.7
CC(C)c1ccc(/C=C/C(=O)n2nnc3ccccc32)cc1	46.7	-10.2	-0.1	0.5	3.8	83.0*
O=C(Nc1nccs1)C(=O)c1c[nH]c2ccccc12	12.5	-25.2	-0.2	-0.4	-51.5	51.0*
CCCOc1ccc(/C(O)=C2/C(=O)C(=O)N(CCOC)C2c2cccnc2)cc1 (stereo not drawn)	-2.7	-28.1	-0.2	0.7	30.8*	-4.9
Cc1cc(C)n(C(=O)CNC(=O)c2ccc(Cl)cc2Cl)n1	0.4	9.8	.	-2.0	14.1	22.2
COCCCNC(=O)/C(C#N)=C/c1ccc(F)cc1	18.4	14.2	-0.1	-3.6	13.5	68.5*
COc1ccc(CNC(=O)CN2C(=O)NC(C)(c3ccc(Cl)cc3)C2=O)cc1 (stereo not drawn)	-0.5	-5.0	.	1.8	-10.5	-18.4
COc1cccc(CNC(C)(C)CO)c1OCc1ccc(Cl)cc1	-10.8	-2.6	0.1	-3.2	1.3	-8.3
Cc1ccc(C)c(S(=O)(=O)N2CCN(C(=O)CCC(=O)c3cc(C)sc3C)CC2)c1	-0.6	.	.	.	.	-7.8
O=c1c2ccccc2nc(SCc2ccc([N+](=O)[O-])cc2)n1CCCO	-3.8	-8.8	-0.3	1.8	24.7	-7.0
CCN(CCCNC(=O)CCc1nc(-c2ccc(OC)cc2)no1)c1cccc(C)c1	39.1	-13.7	0.6	2.3	10.6	61.6*
CC(C)c1ccc(/C=C/C(=O)N2CCCCCC2)cc1	12.6	-5.4	-0.7	0.2	42.3	27.5
COC(=O)CCC(=O)COc1ccc(OC)cc1C#N	39.2	-8.3	0.2	2.5	-1.1	52.5*
COc1ccc(CN2CCN(C(C)C(=O)N3CCc4ccccc43)CC2)cc1OC (stereo not drawn)	-6.9	1.9	.	-4.8	18.3	-14.5
CC(=O)Nc1ccc(S(=O)(=O)NNC2=NS(=O)(=O)c3ccccc32)cc1	-1.0	1.2	0.1	-2.4	5.4	-4.6
Cn1c(SCC(=O)NCc2ccco2)nnc1-c1cccs1	21.6	-0.7	-0.3	1.1	-15.2	54.8*
Cc1cc(C)n2cc(COc3ccc4ccccc4c3)nc2n1	25.0	-0.3	-0.1	4.7	37.7	66.7*
COc1cccc(N2CCN(c3ncccn3)CC2)c1	42.1	-3.6	-0.4	-2.1	2.5	72.7*
CCOC(=O)/C(=N/Nc1ccc(Cl)cc1)Sc1nnnn1-c1ccc(C)cc1	55.1	0.3	-0.2	-2.1	2.7	73.7*
CCOc1ccc(/C=N/NC(=O)c2ccoc2C)cc1OC	19.8	-7.5	.	13.7	10.1	13.4
C=C1CCC[C@]2(C)C[C@H]3OC(=O)C(CNCC(C)C)[C@H]3CC12 (stereo partly drawn)	37.9	1.6	.	0.2	14.3	68.0*
CCOC(=O)c1ccc(Oc2nc(NC)nc(Nc3ccccc3)n2)cc1	-56.5*	-1.9	-0.3	3.8	26.1	-67.7
COc1ccc(C(CNC(=O)c2ccc(Br)o2)N2CCN(C)CC2)cc1 (stereo not drawn)	-2.4	.	.	.	.	-10.5
CCOc1ccc(S(=O)(=O)NCCC(=O)NCc2ccccn2)cc1	3.0	.	.	.	.	11.3
CN(CCOCCOc1ccc(Cl)cc1Br)Cc1ccccc1	-14.3	37.8*	0.1	-0.8	34.2	-34.6
CCCC(=O)N(c1ccc(OCC)cc1)S(=O)(=O)c1ccc2c3c(cccc13)C(=O)N2C	-3.9	-1.5	.	-2.6	6.5	5.5
COc1ccc(NC(=O)c2ccsc2NC(C)=O)cc1	-3.3	3.0	-0.2	2.9	2.7	-2.6
